Results: PubChem BioAssay AID1851 (National Center for Advancing Translational Sciences (NCATS), 2009)
Values joined by “and” are separate entries in the source; they are usually repeats but may differ in a detail not shown here. Equal values may be shown once. Out of some 16,000 compounds screened, about 5,800 (36%) were called active. Roughly 23% stayed inconclusive and do not appear here. Calls come from the whole dose curve; as a rule, active = well fitted curve in the direction sought with a large enough effect; inconclusive = small, poorly fitted or top-dose-only effect, or effect the other way; inactive = no such curve, though single readings can be large or run the other way. The list shows a part of the results.

What follows are molecules tested against Cytochrome P450 2C19 (Homo sapiens) (UniProt P33261) (assay: Cytochrome panel assay with activity outcomes). Settings: recombinant CYP, pro-luciferin dealkylation, luminescence, p450-cyp2c19; series mostly up to 57.1 µM; activity, negative = inhibition: at the top concentration.
% is set by controls: 0 for no effect and ±100 for the full control effect.

Chain of Cytochrome P450 2C19 (Homo sapiens) (P33261 whole entry, looked up): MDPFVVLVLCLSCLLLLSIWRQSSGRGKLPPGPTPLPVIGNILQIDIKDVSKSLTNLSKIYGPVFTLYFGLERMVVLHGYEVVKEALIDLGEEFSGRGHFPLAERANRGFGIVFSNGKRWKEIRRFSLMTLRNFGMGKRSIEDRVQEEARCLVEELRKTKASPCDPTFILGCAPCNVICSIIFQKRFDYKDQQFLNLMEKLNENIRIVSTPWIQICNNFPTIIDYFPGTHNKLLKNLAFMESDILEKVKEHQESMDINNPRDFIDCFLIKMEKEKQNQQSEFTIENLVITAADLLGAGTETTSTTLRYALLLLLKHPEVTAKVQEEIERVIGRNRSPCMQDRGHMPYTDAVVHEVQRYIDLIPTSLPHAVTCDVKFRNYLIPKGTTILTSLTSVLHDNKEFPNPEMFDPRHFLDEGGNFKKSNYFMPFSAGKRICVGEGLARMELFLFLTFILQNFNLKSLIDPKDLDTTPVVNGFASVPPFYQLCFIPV

AC50, active:
Cn1ncc(C#N)c1/N=C/N1CCCCCC1 14.1 µM
Cc1c(C(=O)NCCC2=CCCCC2)cccc1[N+](=O)[O-] 10 µM
O=C(Cc1cccs1)N1CCC(c2nc3c(nnn3Cc3ccccc3Cl)c(=O)[nH]2)CC1 2 µM
CC(Sc1nnc(Cc2cccs2)n1C1CCCCC1)C(N)=O (configuration not stated) 39.8 µM
Cc1ccc(Cn2cccc(NC(=O)NC3CCCCC3)c2=O)cc1 14.1 µM
COC(=O)C/C=C\[C@@H](C)[C@@H](/C=N\O[C@@H](C)c1cc(-c2c(C)cc(C)cc2C)no1)NS(=O)(=O)c1ccc(C)cc1 3.16 µM
CCC(=O)Nc1ccccc1C(=O)OCC(=O)c1ccccc1 3.55 µM
Cc1cc(C(=O)CSC(=S)SC(C)(C)C)ccc1Cl 1 µM
CC(C)NC(=O)CC(=O)N/N=C/c1ccc(Br)cc1 3.55 µM
COc1cccc(C(=O)N(Cc2ccccc2)Cc2cc3cc4c(cc3[nH]c2=O)OCCO4)c1 15.8 µM
COc1ccc([N+](=O)[O-])cc1NC(=O)CC(C)c1ccccc1 (configuration not stated) 3.55 µM
C=CCNc1nc(-c2ccc(Cl)cc2)cs1 3.16 µM
CCOC(=O)c1cc2c(ccn2C)n1CC(=O)N1CCCC(C)C1 (configuration not stated) 8.91 µM
Cc1cc2nc(C3CCCN(C(=O)NCc4ccccc4)C3)[nH]c2cc1C (configuration not stated) 20 µM
Cc1cc(C)nc(SCC(=O)N/N=C\c2sccc2C)n1 5.01 µM
ON(CCc1ccncc1)Cc1ccccc1 0.316 µM
C/C(=N\NC(=S)Nc1cccc(C)c1)c1ccccc1 0.447 µM
CCNC(=O)COC(=O)c1cc(-c2ccc(OC)cc2)nc2ccccc12 11.2 µM
COc1ccccc1-c1cc(NCc2cccc(C)c2)ncn1 3.98 µM
CC1(C)CCCN(C(=O)N2c3ccccc3Sc3ccccc32)C1 0.562 µM
CCOC(=O)C1=C2SCC(=O)N2C(N)=C(C#N)C1 14.1 µM
Cc1ccc(CN2CC34C=CC(O3)C(C(=O)NCc3ccc5c(c3)OCO5)C4C2=O)cc1 (configuration not stated) 15.8 µM
CC(CCc1ccccc1)NS(=O)(=O)c1ccccc1 (configuration not stated) 2.51 µM
C[C@@H](C(=O)NCc1ccccn1)[C@@H]1C[C@@]1(C)[C@@H](NC(=O)OCc1ccccc1)c1ccccc1 2.51 µM
C/C(=N\NC(=O)CC1N=C(Cc2ccccc2)NNC1=O)c1ccc(Cl)cc1Cl (configuration not stated) 28.2 µM

activity, negative = inhibition, inactive:
N#CCCn1c(=O)c(-c2ccc(Cl)cc2)nc2cnc(N3CCOCC3)nc21 -3.89%
CCc1ccc(NC(=O)CSc2nc3cc(C(=O)OC)ccc3c(=O)n2Cc2ccco2)cc1 -53%
COCCn1c(=O)c(-c2ccc(Cl)cc2)nc2cnc(N3CCOCC3)nc21 -5.7%
Cn1c(=O)c(-c2cccs2)nc2cnc(Oc3ccccc3)nc21 -28.2%
CN(C)c1ncc2nc(-c3ccc(Cl)cc3)c(=O)n(Cc3ccc(F)cc3)c2n1 -31.2%
Cc1ccc(C(=O)NN2CCOCC2)cc1 6.29%
Cc1ccc(S(=O)(=O)Oc2cc(S(=O)(=O)O)cc3cc(S(=O)(=O)O)cc(N)c23)cc1 7.86% [at 11.4 µM]
Cc1nc2c(OCc3ccccc3)cccn2c1CC#N -11.3%
Cc1cn2c(-c3ccncc3)nnc2s1 -27.6%
O=C1Nc2ccccc2C1=Nc1cccc2ncccc12 27.9% [at 11.4 µM]
Cc1c(C(=O)Nc2ccc(OCc3ccccc3)cc2)cccc1[N+](=O)[O-] 42.2%
CN1CCN(c2ncc3nc(-c4ccccc4)c(=O)n(Cc4cccs4)c3n2)CC1 -25.6%
CN(N=O)C(=O)N[C@H]1[C@@H](O)[C@H](O)[C@H](CO)O[C@@H]1O 16.7% [at 25.6 µM]
COc1ccc(C(=O)N2CCC3(CCN(Cc4ccc(C#N)cc4)CC3)CC2)cc1 -41.7%
COc1ccc(C2C(C(=O)N3CCOCC3)CCC(=O)N2c2ccc(OC)cc2)cc1 (configuration not stated) -8.37%
O=C(O)CCC(O)=C1S(=O)(=O)OCCOS1(=O)=O 3.76% [at 11.4 µM]
COC(=O)C/C=C\[C@@H](C)[C@@H](/C=N\O[C@@H](C)c1cn([C@H](CO)Cc2ccccc2)nn1)NS(=O)(=O)c1ccc(C)cc1 14.8% [at 11.4 µM] and -27.5% [at 11.4 µM]
Cc1nc(CN2CCCCC2)c(O)c(=O)[nH]1 -22.5% [at 11.4 µM]
COCCCN=CC1=C(O)CC(C)(C)CC1=O -18.8%
Cc1ccc(/C(C#N)=C/c2cccc([N+](=O)[O-])c2)cc1 8.97% [at 11.4 µM]
C/C=C\C[C@@H](C)[C@@H](O)[C@H]1C(=O)N[C@@H](CC)C(=O)N(C)CC(=O)N(C)[C@@H](CC(C)C)C(=O)N[C@@H](C(C)C)C(=O)N(C)[C@@H](CC(C)C)C(=O)N[C@@H](C)C(=O)N[C@H](C)C(=O)N(C)[C@@H](CC(C)C)C(=O)N(C)[C@@H](CC(C)C)C(=O)N(C)[C@@H](C(C)C)C(=O)N1C -9.22%
CC(C)C(=O)N[C@@H]1CCCN1C(=O)/C=C\c1ccccc1 -31.2% [at 11.4 µM]
